Among the data in PubChem BioAssay are inhibition values, retold here.

By inhibition is commonly meant the drop in the measured response relative to a control, in per cent.

Assay [1] deals with transactivating tegument protein VP16 (Human herpesvirus 1). Put plainly: VP16 transactivation reporter inhibitors, counter-screen for SRC2 inhibitor project, cell-based, luminescence, single concentration (AID 652007; in the data active means inhibition above about 36%). The settings on record: cell-based VP16 transactivation luciferase reporter, at 8.9 µM, active compounds read high. A general note: Counterscreens check selectivity or assay interference.

The target of assay [2] is Nuclear receptor coactivator 2 (Homo sapiens) (UniProt Q15596). In words: SRC2 coactivator transcriptional activity inhibitors, confirmation, cell-based, luminescence, HEK293, triplicate (AID 652008).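 Further: 0% = DMSO-treated cells and 100% = Gossypol at 36 µM.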 The settings on record: HEK293 GAL4-SRC2 luciferase reporter, at 8.9 µM, active compounds read high. Background: In a reporter assay the amount or activity of a reporter protein is the signal.
Sequence of Nuclear receptor coactivator 2 (Homo sapiens) (Q15596 whole entry, looked up, the tested form may be a part): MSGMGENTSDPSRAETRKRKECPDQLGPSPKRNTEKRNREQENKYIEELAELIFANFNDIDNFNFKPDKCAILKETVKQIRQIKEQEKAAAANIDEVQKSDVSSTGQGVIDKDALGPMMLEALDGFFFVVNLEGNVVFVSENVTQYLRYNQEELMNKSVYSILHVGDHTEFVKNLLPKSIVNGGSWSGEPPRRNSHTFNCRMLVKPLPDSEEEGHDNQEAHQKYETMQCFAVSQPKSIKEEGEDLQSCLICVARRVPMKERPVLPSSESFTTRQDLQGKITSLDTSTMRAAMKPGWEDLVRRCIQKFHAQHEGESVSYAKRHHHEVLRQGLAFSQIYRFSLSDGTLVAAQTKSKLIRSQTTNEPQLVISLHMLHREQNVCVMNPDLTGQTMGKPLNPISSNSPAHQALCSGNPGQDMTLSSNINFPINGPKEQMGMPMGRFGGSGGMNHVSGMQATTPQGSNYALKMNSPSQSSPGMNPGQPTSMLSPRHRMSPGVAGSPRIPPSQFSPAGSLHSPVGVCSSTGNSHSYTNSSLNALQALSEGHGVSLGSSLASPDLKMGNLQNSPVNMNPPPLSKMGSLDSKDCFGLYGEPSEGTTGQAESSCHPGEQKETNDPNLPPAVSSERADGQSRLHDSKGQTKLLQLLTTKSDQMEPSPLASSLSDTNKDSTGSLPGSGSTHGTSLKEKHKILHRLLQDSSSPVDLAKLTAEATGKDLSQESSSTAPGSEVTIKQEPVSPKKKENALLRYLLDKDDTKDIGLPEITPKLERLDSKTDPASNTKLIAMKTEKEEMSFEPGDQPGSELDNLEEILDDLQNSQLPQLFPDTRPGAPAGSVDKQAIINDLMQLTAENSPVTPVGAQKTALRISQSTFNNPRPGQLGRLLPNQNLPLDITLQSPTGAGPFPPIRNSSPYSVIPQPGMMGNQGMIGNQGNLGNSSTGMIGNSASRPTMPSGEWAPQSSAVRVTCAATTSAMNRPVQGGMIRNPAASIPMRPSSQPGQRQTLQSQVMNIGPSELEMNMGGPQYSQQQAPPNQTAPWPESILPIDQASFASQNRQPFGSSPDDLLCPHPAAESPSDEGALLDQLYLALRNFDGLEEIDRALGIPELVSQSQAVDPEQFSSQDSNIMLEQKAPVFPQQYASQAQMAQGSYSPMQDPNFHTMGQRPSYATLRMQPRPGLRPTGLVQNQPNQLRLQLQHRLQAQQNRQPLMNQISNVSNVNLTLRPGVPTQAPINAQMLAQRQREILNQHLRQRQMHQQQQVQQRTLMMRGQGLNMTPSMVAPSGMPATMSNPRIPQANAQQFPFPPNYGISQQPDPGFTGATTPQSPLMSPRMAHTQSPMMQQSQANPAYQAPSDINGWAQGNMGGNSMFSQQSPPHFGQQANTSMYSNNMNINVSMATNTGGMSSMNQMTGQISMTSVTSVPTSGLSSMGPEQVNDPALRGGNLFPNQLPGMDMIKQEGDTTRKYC

The structures appear in SMILES notation. Values without a mark were called inactive. Activity calls are given as the source filed them.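 How the source made its calls, unless noted: active means mean inhibition above 46.5%, the solvent-only control mean plus 3 SD; inactive means the rest.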

On to `CCCCCc1c(C)nc(N2CCc3ccccc32)[nH]c1=O`, for which the inhibition in assay [1] was -17.3%; in assay [2] it was 14.9%.
For the compound `CN(Cc1ccccc1F)C(=O)C1CCC(CNS(=O)(=O)c2cccc3cccnc23)CC1` (stereo unspecified), the inhibition is 3.95% in assay [1] and -2.23% in assay [2].
The corresponding values for `O=S(=O)(c1ccc(NC(=S)NCc2ccncc2)cc1)N1CCCCC1` are 15.6% and 0.63%.
`O=C(NCCCN1CCOCC1)c1ccc(CNS(=O)(=O)c2ccc(Br)cc2)cc1`: the inhibition in assay [1] is -18.4%; in assay [2], 19.1%.
The matching figures for `O=[N+]([O-])c1cc(C(F)(F)F)ccc1NCCCCNS(=O)(=O)c1ccc(Cl)cc1`: 3.03% and 43.3%.
The corresponding values for `O=C(NC(=O)c1ccccc1)Nc1ccccn1` are 4.41% and 54.8% (active).
With `CCn1c(C2CCN(S(=O)(=O)c3ccc(OC)cc3)CC2)n[nH]c1=S`, the inhibition was -1.12% in assay [1] and -16.9% in assay [2].
As to `CC1CC(C)(C)Nc2ccc(OC(=O)c3ccco3)cc21` (stereo unspecified), the inhibition in assay [1] is -46.6%; in assay [2], 46.8% (active).
The matching figures for `COc1cccc(/C=N/NC(=O)c2cc(-c3ccccn3)nc3ccccc23)c1O`: 9.38% and 19.8%.
The matching figures for `Cc1nc(-c2ccc(NC(=O)c3ccco3)cc2)cs1`: 18.9% and 60.4% (active).
The corresponding values for `Cc1ccccc1CS(=O)(=O)c1ccc(C(=O)N2CCOCC2)cc1[N+](=O)[O-]` are 14.6% and 24.6%.
For `O=C(O)CCCCCCCCCCC1CCC(O)C1O` (stereo unspecified), the inhibition is 20.8% in assay [1] and 65.3% (active) in assay [2].
The corresponding values for `Cc1cc(C2=NNC(=NC3CC3)SC2)c(C)n1Cc1ccco1` are 78.6% (active) and 93.6% (active).
`C=C1C(=O)O[C@@H]2C[C@@H](C)[C@@H]3C=CC(=O)[C@@]3(C)[C@@H](OC(C)=O)[C@H]12`: the inhibition in assay [1] was 96% (active); in assay [2] it was 91% (active).
The matching figures for `CC(OC(=O)CN1C(=O)NC2(CCCC2)C1=O)c1ccc(F)cc1` (stereo unspecified): -16.9% and -26.5%.
The matching figures for `O=C(NCCc1ccccc1)C(c1cccs1)N(C(=O)CCl)c1ccc(Cl)cc1` (stereo unspecified): 22.9% and 52.8% (active).
In the case of `Cc1ccc(CS(=O)(=O)c2ncc(Cl)c(C(=O)Nc3ccc(OC(F)F)cc3)n2)cc1`, the results for the inhibition in assay [1] and in assay [2] were 76.9% (active) and 28.9%, respectively.
The corresponding values for `CC(=O)O[C@@H]1C[C@H]2C(C)(C)C(=O)C=C[C@]2(C)[C@H]2CC[C@@]3(C)[C@H](c4ccoc4)OC(=O)[C@H]4O[C@]43[C@@]21C` are 35.9% (active) and 27%.
The corresponding values for `CC(C)(c1ccc(O)cc1)c1ccc(O)c(C(=O)O)c1` are -8.08% and -5.54%.
The matching figures for `CC(=O)n1cc(N(C(=O)CCl)c2ccccc2)c2ccccc21`: 51.8% (active) and 50.5% (active).
Regarding `COc1cccc2c1C(CO)N1C(C#N)C3CC(C(=O)O)C(C1C2)N3C` (stereo unspecified), the inhibition in assay [1] was 40.5% (active); in assay [2], 66.1% (active).
On to `CCOC(=O)C(=Cc1ccc(-n2cncn2)cc1)C(=O)OCC`, for which the inhibition in assay [1] is 15.5%; in assay [2] it was 24.5%.
The matching figures for `CCCCN(CCCNC(=S)NCCCc1cnc[nH]1)c1ccc(Br)cn1`: -7.99% and 39.1%.
The matching figures for `CCOc1ccc(-n2nc3ccc(N)cc3n2)cc1`: -14.3% and 66% (active).
The matching figures for `CC(C)c1ccc(/C=C2\CC/C(=C\C=N\N(C)C)C2=O)cc1`: -56.7% and -2.89%.
As to `COC(=O)c1cc(C(=O)OC)cc(S(=O)(=O)Nc2ccc(Cl)c(N)c2)c1`, the inhibition was -6.46% in assay [1] and -14.7% in assay [2].
The corresponding values for `Cc1ccc(N(C(=O)c2ccc3c(c2)OCO3)C2C=CS(=O)(=O)C2)cc1C` (stereo unspecified) are 0.8% and -17.6%.
The corresponding values for `CC(C)C(=O)Nc1cccc2nsnc12` are -7.28% and 5.54%.
The matching figures for `CC(C)(C)c1ccc(NC(=O)COc2ccc(-n3ccnc3)cc2)cc1`: 10.3% and 61.8% (active).
Turning to `Cc1cc(N)ccc1-n1nc2ccccc2n1`, the inhibition was -7.48% in assay [1] and 3.06% in assay [2].
`Cc1cc(N/N=C/c2ccc(O)cc2)nc(NS(=O)(=O)c2ccccc2)n1`: the values for the inhibition in assay [1] and in assay [2] were -14.1% and 16.5%, respectively.
Take `O=C(c1ccc(NS(=O)(=O)c2cccc(F)c2)cc1)N1CCCCC1`: the results for the inhibition in assay [1] and in assay [2] were -7.22% and -9%, respectively.
Take `CC(C)(C)c1ccc(C(=O)Nc2ccc(NC(=O)C(=O)O)cc2)o1`: the inhibition was -30% in assay [1] and -15.8% in assay [2].
